Consider 36 compounds from PubChem BioAssay.

The structures appear in SMILES notation.

The target in this test is E3 ubiquitin-protein ligase XIAP (Homo sapiens) (UniProt P98170). As to the kind of experiment: small molecules binding XIAP protein – biophysical, small-molecule microarray, fluorescence 635 nm, primary screen (AID 1181).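 Further: score merges 667 nm emission and signal to noise over triplicate slides.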 The conditions noted are these: higher = more signal.
E3 ubiquitin-protein ligase XIAP (Homo sapiens), sequence (P98170 whole entry, looked up): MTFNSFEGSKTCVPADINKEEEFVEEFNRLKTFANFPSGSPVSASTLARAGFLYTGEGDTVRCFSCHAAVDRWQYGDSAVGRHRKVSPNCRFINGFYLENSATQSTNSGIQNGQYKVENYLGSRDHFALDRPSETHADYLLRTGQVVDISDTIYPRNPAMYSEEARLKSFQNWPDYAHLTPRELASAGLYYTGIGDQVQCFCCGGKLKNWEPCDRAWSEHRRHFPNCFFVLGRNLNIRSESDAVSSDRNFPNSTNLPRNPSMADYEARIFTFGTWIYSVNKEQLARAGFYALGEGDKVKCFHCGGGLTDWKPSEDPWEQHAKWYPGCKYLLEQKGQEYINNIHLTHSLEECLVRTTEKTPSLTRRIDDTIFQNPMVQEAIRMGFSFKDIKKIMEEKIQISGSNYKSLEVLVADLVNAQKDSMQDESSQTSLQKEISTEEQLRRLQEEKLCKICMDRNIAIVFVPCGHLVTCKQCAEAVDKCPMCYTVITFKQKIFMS
Consider `COC(=O)[C@H](C)NC(=O)CCC1CC(OC(=O)NCc2cccc3ccccc23)CC2(CCCC(COC(=O)NCc3ccccc3)O2)O1` (stereo partly specified), for which the composite z-score is -0.123.
In the case of `O=C1CCCC=C1C(O)C1CCCCC1` (stereo unspecified) it was -0.242; in that of `COc1ccc(COC(=O)NN=C2C[C@@H](O)[C@@H](O)[C@@H]3[C@@H]4C(=O)N(Cc5ccccc5)C(=O)[C@@H]4CC[C@@H]23)cc1`, -0.102; in that of `CO[C@H]1COC(=O)CC=C[C@H](C)[C@H](OC)COC(=O)[C@@H](C)NC(=O)CC=C[C@@H]1C`, 0.0399.
In the case of `CC(C)CON=C1[C@H]2CCn3c(=O)n(C)c(=O)n3[C@H]2[C@H](O)[C@@H]2O[C@H]12` it was -0.117; in that of `CCOC(=O)CCN1C(=O)[C@H]2[C@H]3[C@H](O)[C@H](O)CC(=NOCC=C(C)CCC=C(C)C)[C@@H]3CC[C@H]2C1=O`, 0.175; in that of `CC[C@@H](c1ccccc1)n1c(=O)n2n(c1=O)[C@H]1[C@H](O)[C@@H]3O[C@@H]3C(=NOCc3ccccc3)[C@H]1CC2`, -0.0062.
In the case of `CC(CCN1CCCc2nc(C)c(C)cc21)=NO[C@@H](C)c1cn([C@H](CO)Cc2ccccc2)nn1` it was 0.115; in that of `COC(=O)[C@H](C)NC(=O)CCC1CC(OC(=O)NCCc2ccc(F)cc2)CC2(CCCC(COC(=O)NCC3CCCCC3)O2)O1` (stereo partly specified), 0.514; in that of `CCOC(=O)[C@H](Cc1ccccc1)NC(=O)CCC1CC(OC(=O)NCc2ccc3c(c2)OCO3)CC2(CCCC(COC(=O)NCCCN3CCCC3=O)O2)O1` (stereo partly specified), -0.124.
Consider `CC(CCC(=O)OC[C@H]1O[C@H](C#Cc2ccccc2)C=C[C@@H]1Oc1ccc(C)cc1)=NOC[C@@H](C)[C@H](OCc1ccccc1)C(C)C`, for which the composite z-score is -0.227.
In the case of `CCN1C(=O)[C@H]2[C@H]3[C@H](O)[C@H](O)CC(=NOC[C@@H](O)[C@H]4O[C@@H]5OC(C)(C)O[C@@H]5[C@H]4O)[C@@H]3CC[C@H]2C1=O` it was 0.0126; in that of `CC(C)CON=C1C[C@@H](O)[C@@H](O)[C@@H]2[C@@H]3C(=O)N(Cc4ccc5c(c4)OCO5)C(=O)[C@@H]3CC[C@@H]12`, -0.102.
In the case of `C=CC[C@@H]1C=C[C@H](ON=C2C[C@@H](O)[C@@H](O)[C@@H]3[C@@H]4C(=O)N(CC)C(=O)[C@@H]4CC[C@@H]23)[C@@H](CO)O1` it was -0.289; in that of `CO[C@H]1COC(=O)CCC[C@H](C)[C@H](OC)COC(=O)CC=C[C@@H]1C`, 0.0593; in that of `COc1ccc2c(c1)O[C@@H](c1cccc(C(F)(F)F)c1)[C@H](O)C2=O`, 0.0223.
In the case of `CC(CCN1CCCc2nc(C)c(C)cc21)=NOC[C@@H](O)COCc1ccco1` it was 2.53; in that of `CCN1C(=O)[C@H]2[C@H]3[C@H](O)[C@H](O)CC(=NO[C@@H]4O[C@H](CO)[C@@H](O)[C@H](O)[C@H]4O)[C@H]3CC[C@H]2C1=O`, -0.11; in that of `CCOC(=O)[C@H](CC(C)C)NC(=O)CCC1CC(OC(=O)NCc2ccc3c(c2)OCO3)CC2(CCCC(COC(=O)NCCOc3ccccc3)O2)O1` (stereo partly specified), 0.154.
On to `O=C1C2=CC[C@H]3C(=O)N(c4ccc(F)cc4F)C(=O)[C@H]3[C@H]2[C@H](O)[C@@H]2O[C@H]12`, for which the composite z-score was 0.104.
In the case of `CC(=O)OC[C@H]1O[C@H](C#CCCc2ccccc2)C=C[C@@H]1OC(C)=O` it was -0.105; in that of `CC(C)=NOC(C)CN1CCCc2nc(C)c(C)cc21` (stereo unspecified), -0.0676; in that of `COC(=O)[C@H](C)NC(=O)CCC1CC(OC(=O)NCc2cccc3ccccc23)CC2(CCCC(COC(=O)NCCOc3ccccc3)O2)O1` (stereo partly specified), -0.275.
In the case of `C[C@@H]1CC[C@@H](C(=O)O)N[C@H]1c1cccc(N2CCOCC2)c1` it was 0.13; in that of `COC(=O)[C@@H]1CC[C@H](C)[C@@H](c2ccc(Br)cc2)N1C[C@H](O)CN=[N+]=[N-]`, -0.122; in that of `CCOC(=O)[C@H](Cc1ccccc1)NC(=O)CCC1CC(OC(=O)NCCc2ccc(F)cc2)CC2(CCCC(COC(=O)NCc3cccc(C(F)(F)F)c3)O2)O1` (stereo partly specified), -0.102.
In the case of `COc1cccc([C@H]2Oc3ccc(OC)cc3C(=NOCC[C@@H]3C=C[C@H](OC(C)=O)[C@@H](COC(C)=O)O3)[C@@H]2O)c1` it was 0.0123.
As to `CC(=O)OC[C@H]1O[C@H](CC=NO[C@@H](C)c2cc(-c3c(C)cc(C)cc3C)no2)C=C[C@@H]1OC(C)=O`, the composite z-score was -0.126.
In the case of `CCOC(=O)NN=C1C[C@@H](O)[C@@H](O)[C@@H]2[C@@H]3C(=O)N(c4ccc(F)cc4F)C(=O)[C@@H]3CC[C@H]12` it was -0.176; in that of `O=C1[C@H]2[C@H]3[C@H](O)[C@H](O)CC(=NO[C@@H]4O[C@H](CO)[C@@H](O)[C@H](O)[C@H]4O)[C@H]3CC[C@H]2C(=O)N1C[C@@H]1CCCO1`, 0.127.
In the case of `CCOC(=O)[C@H](Cc1ccccc1)NC(=O)CCC1CC(OC(=O)NCCc2ccc(F)cc2)CC2(CCCC(COC(=O)NCCC(C)C)O2)O1` (stereo partly specified) it was -0.0543; in that of `CO[C@H]1COC(=O)[C@H](C)COC(=O)[C@@H](OCc2ccccc2)C=C[C@@H]1C`, -0.138.
In the case of `O=C1[C@H]2[C@H]3[C@H](O)[C@H](O)CC(=NOC[C@@H](O)COCc4ccco4)[C@@H]3CC[C@H]2C(=O)N1Cc1ccccc1` it was -0.194; in that of `CC(C)=CCCC(C)=CCON=C1C[C@@H](O)[C@@H](O)[C@@H]2[C@@H]3C(=O)N(Cc4ccc5c(c4)OCO5)C(=O)[C@@H]3CC[C@H]12`, -0.144; in that of `COC(=O)[C@H](C)NC(=O)CC=C[C@@H](C)[C@@H]1C=C[C@H](O)[C@@H](CO)O1`, 0.0623.
With `COc1ccc(COC(=O)NN=C2C[C@@H](O)[C@@H](O)[C@@H]3[C@@H]4C(=O)N(C[C@@H]5CCCO5)C(=O)[C@@H]4CC[C@@H]23)cc1`, the composite z-score was -0.0559.
